Laboratory results taken from PubChem BioAssay (NCI).
This is part of a sample that, as a whole, favours compounds with a hit. Of some 79,000 tested, about 15% had one in any assay. Active and inactive are the calls of the source. Rule as the data show it: active = growth inhibition above about 70%; inactive = the rest.

Key:
[1] = NCI Yeast Anticancer Drug Screen. Data for the rad50 strain (AID 155);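 also: 0% = growth of vehicle-only cultures of the same strain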; conditions: S. cerevisiae rad50 strain growth inhibition; at 50.0 µM; stronger effect = higher value
Outline: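 Inhibition values express reduced yeast growth in compound-treated cultures relative to vehicle-treated controls.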

[2] = NCI Yeast Anticancer Drug Screen. Data for the mec2-1 strain (AID 157); conditions: S. cerevisiae mec2-1 strain, at 50.0 µM, stronger effect = higher value
Outline: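 mec2-1 yeast strain, carrying an alteration in DNA damage repair or cell cycle control, was exposed to compounds; growth inhibition was measured relative to vehicle-treated controls.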

[3] = NCI Yeast Anticancer Drug Screen. Data for the sgs1 mgt1 strain (AID 161);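 also: 0% = growth of cultures given vehicle only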; conditions: S. cerevisiae sgs1 mgt1 strain, at 50.0 µM, stronger effect = higher value
Outline: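 Percent growth inhibition was derived by comparing compound-exposed mutant yeast with vehicle-exposed cultures. The strain carries alterations in DNA damage repair.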

[4] = NCI Yeast Anticancer Drug Screen. Data for the cln2 rad14 strain (AID 165);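 also: 0% = growth equal to vehicle treated cultures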; conditions: S. cerevisiae cln2 rad14 strain, at 50.0 µM, stronger effect = higher value
Outline: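 Yeast carrying cln2 and rad14 alterations (cell cycle control and DNA damage repair) were exposed to compounds. Growth inhibition was measured against vehicle-treated controls.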

[5] = NCI Yeast Anticancer Drug Screen. Data for the bub3 strain (AID 167); conditions: S. cerevisiae bub3 mutant strain, at 50.0 µM, stronger effect = higher value
Outline: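 Steps: expose the mutant yeast strain to compound; grow alongside vehicle-treated cultures; measure growth; express inhibition against the vehicle cultures.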

[6] = NCI Yeast Anticancer Drug Screen. Data for the mlh1 rad18 strain (AID 175); conditions: S. cerevisiae mlh1 rad18 strain growth inhibition; at 50.0 µM; stronger effect = higher value
Outline: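 Growth inhibition of the yeast strain was measured after compound exposure and expressed relative to vehicle-treated controls. The strain carries defined defects in DNA damage repair.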

Measured: growth inhibition

O[C@H]1[C@H](O)[C@@H](Cn2nnc(-c3ccccc3)c2-c2ccccc2)OCO[C@@H]1Cn1nnc(-c2ccccc2)c1-c1ccccc1
inactive: [1] 53.3% | [2] 31% | [3] 13.4% | [4] 50.9% | [5] 28.8% | [6] 29.1%

Cc1coc2c1C(OC(=O)C(C)C)C1(C)C(C)CCC(O)C1C2=O (stereo not drawn)
inactive: [1] 9.2% | [2] -6.4% | [3] 31.5% | [4] 10.7% | [5] -1.3% | [6] -37.1%

N#CC(=S)Nc1ccc(F)cc1
inactive: [1] 20.2% | [2] 26.1% | [3] 30.7% | [4] -17.8% | [5] 10.9% | [6] -5.8%

O=C1c2cccnc2-c2nccc3ccnc1c23
active: [1] 75%
inactive: [2] 58.8% | [3] 63% | [4] 45.6% | [5] 57.5% | [6] -37.7%

Cc1ccc(/C=N/Nc2nc3ccccc3s2)s1
inactive: [1] -24.5% | [2] -4% | [3] -9.55% | [4] 0.7% | [5] -12.1% | [6] -11.2%

N#Cc1nc(C(F)(F)F)oc1N
inactive: [1] -2.6% | [2] -1% | [3] -0.95% | [4] -7.85% | [5] -3.3% | [6] -42.4%

Cc1ccc(NC(=O)/C(Cc2cc(=O)oc3cc(O)ccc23)=N\NC(C)(C)C)cc1C
inactive: [1] -3.95% | [2] -10.3% | [3] -21.9% | [5] -17.9% | [6] -3.5%

CCCCC1C(=O)N(c2ccc(S(=O)(=O)Nc3ccccn3)cc2)N(c2ccc(O)c(C(=O)O)c2)C1=O (stereo not drawn)
inactive: [1] 21.8% | [2] 23.7% | [3] 6.7% | [5] 34.6% | [6] 8.85%

COc1ccc2c(C)cc(N/N=C/c3ccc(C)s3)nc2c1
inactive: [1] -23.4% | [2] -26.5% | [3] -19.4% | [4] 9.05% | [5] -39.1% | [6] -12.1%

[O-]c1ccccc1/C=N/C(/N=C/c1ccccc1[O-])c1ccccc1O.[O-]c1ccccc1/C=N/C(/N=C/c1ccccc1[O-])c1ccccc1O.[Zr+4]
inactive: [1] 0.55% | [2] 6.4% | [3] -1.6% | [5] 14.2% | [6] 2.4%

NC(=S)NS(=O)(=O)c1ccc(N)cc1
inactive: [1] -24.6% | [2] -38.2% | [3] -6% | [4] 4.35% | [5] -16.4% | [6] 8.3%

CC1(C)S[C@H](CN)N[C@H]1C(=O)OC(c1ccccc1)c1ccccc1
inactive: [1] -4.3% | [2] -13.4% | [3] 5.25% | [4] -1% | [5] -11.2% | [6] -31.9%

COc1ccc(/C=C2/NC(=S)N=C2Cl)cc1
inactive: [1] -6.9% | [2] -21.8% | [3] 4.3% | [5] 18.1%

COc1cc(N(CCC#N)CCC#N)ccc1/C(N=Nc1ccc(Cl)cc1)=N/NC(=O)c1cc(Br)ccc1O
inactive: [1] 7.6% | [2] -7.45% | [3] -6.45% | [5] 17.8% | [6] 52%

C=C1C2CCC3C4(C)CCCC(C)(C(=O)O)C4CCC3(C2)C1OC(=O)/C(C)=C/C (stereo not drawn)
inactive: [1] 22.4% | [2] 4.85% | [3] -7.05% | [5] 0.75%

O=C(O)c1cc(C(=O)O)cc([N+](=O)[O-])c1
inactive: [1] -3.75% | [2] -5.9% | [3] 4.75% | [4] 0.25% | [5] 8.3% | [6] 7.35%

O=S(=O)(O)c1cc(O)c2c(O)cc(S(=O)(=O)O)cc2c1
inactive: [1] -0.75% | [2] -20.1% | [3] -21.2% | [5] -8.1% | [6] -4.7%

CCCCCCCCOC(=O)C12Oc3ccc(-c4ccc5c(c4O)C(O)=C4C(=O)CC(C)C(O)C4(C(=O)OCCCCCCCC)O5)c(O)c3C(O)=C1C(=O)CC(C)C2O (stereo not drawn)
inactive: [1] 16.4% | [2] 2.95% | [3] 11.4% | [5] 33.6% | [6] -54.6%

CC(=N\N=C\c1ccccn1)/C(C)=N/N=C/c1ccccn1
inactive: [1] 7.8% | [2] 10.3% | [3] -4.4% | [5] -14.2% | [6] -53.3%

Cc1ccc(F)cc1NC(=O)O/N=C(\Cl)C(C)C
inactive: [1] -17.9% | [2] -31.9% | [3] -5.7% | [5] 4.85% | [6] 55.6%

COc1c(O)ccc(C2=Cc3ccc(O)cc3OC2)c1OC
inactive: [6] -25.6%
active: [1] 80.2% | [2] 91.5% | [3] 88.2% | [5] 88.7%

NC(=S)Nc1[nH]c(=S)nc2c1SC1=N/C(=C\c3ccco3)C(=O)N12
inactive: [1] 7.45% | [2] -13.6% | [3] 25.5% | [4] 18.1% | [5] 33.9% | [6] 28.2%

Clc1ccc(C2NN=C3c4ccccc4OCC32)cc1 (stereo not drawn)
inactive: [1] -7.85% | [2] -24.1% | [3] -3% | [4] 7.85% | [5] 1.3% | [6] 17.2%

c1ccc(-c2cccc3ccccc23)cc1
inactive: [1] 32.6% | [2] 6.7% | [3] 2.65% | [5] -11.2% | [6] 16.4%

COC(=O)C(C(=O)C(=O)Nc1c(C)cccc1C(C)(C)C)c1nc2ccc(Cl)cc2[nH]c1=O (stereo not drawn)
inactive: [1] -7.9% | [2] -26.9% | [3] -2.25% | [5] -3.5% | [6] 12.7%

COc1ccc(C2c3cc4c(c(OC)c3CC3OCC(=O)C32)OCO4)cc1OC (stereo not drawn)
inactive: [1] 4.25% | [2] -15.7% | [3] 22.6% | [4] 13.1% | [5] 1.45% | [6] -4.3%

CO/C(N)=C(\C#N)N=Cc1ccc2ccccc2c1
inactive: [1] 30.9% | [2] 14.3% | [3] 13.6% | [5] 16.7% | [6] 40.5%

NC(=O)CC1OC(=O)Cc2cc3c(c(O)c21)C(=O)c1c(O)cccc1C3=O (stereo not drawn)
inactive: [1] 1.05% | [2] 3.55% | [3] 22.4% | [4] 27.7% | [5] 16.5% | [6] -28.6%

COC(=O)C(/C(=N/NC(N)=O)C(=O)Nc1ccc(C)cc1)c1nc2ccc([N+](=O)[O-])cc2[nH]c1=O (stereo not drawn)
inactive: [1] 22.1% | [2] 26.3% | [3] 0.45% | [4] -48.4% | [5] -11% | [6] 42.8%

COc1cc(-c2nc(SC)nc3c2CCc2ccccc2-3)cc(OC)c1OC
inactive: [1] -6% | [2] -5.85% | [3] 2.95% | [4] 10.9% | [5] 4.35% | [6] -20.2%

C=C1CC2(C)CCC(OC(=O)C3(C)OC3C)C(C)(OC(C)=O)C2CC1=C(C)C (stereo not drawn)
inactive: [1] 7.7% | [2] -36.8% | [3] 7.55% | [5] -4.85% | [6] -55%

Cn1cnc2c(=O)[nH]c(=O)[nH]c21
inactive: [1] 25.9% | [2] -10.9% | [3] -43.4% | [5] -34.8% | [6] 10.2%

O=C(/C=C(\[O-])c1ccccc1)CCCCCCC(=O)/C=C(\[O-])c1ccccc1.O=C(/C=C(\[O-])c1ccccc1)CCCCCCC(=O)/C=C(\[O-])c1ccccc1.O=C(/C=C(\[O-])c1ccccc1)CCCCCCC(=O)/C=C(\[O-])c1ccccc1.[Y+3].[Y+3]
inactive: [1] 7.3% | [2] -3.7% | [3] 8.75% | [5] 15.4% | [6] -1.85%

N#CCCOc1ccccc1
inactive: [1] -1.3% | [2] -26% | [3] -9.9% | [4] 15.9% | [5] -30.6% | [6] -8.5%

CC(=Nc1ccncc1)C(C)=Nc1ccncc1
active: [1] 89.7% | [2] 93.6% | [3] 89.8% | [4] 88.8% | [5] 89.8% | [6] 88.7%

Cc1nnc(SCC2=C(C(=O)O)N3C(=O)C(NC(=O)Cn4cnnn4)C3SC2)s1 (stereo not drawn)
inactive: [1] 41.8% | [2] 3.45% | [3] 15.6% | [5] -1.9% | [6] 13.3%

Cc1ccc(NC2=N/C(=C/c3ccccc3)C(Cl)=N2)cc1
inactive: [1] -10.1% | [2] -30.6% | [3] 16.9% | [5] 14.3% | [6] -51%

C/C(O)=C/c1nc2sc(C)c(C)c2c(=O)s1
inactive: [1] 14.4% | [2] 9.35% | [3] 9.85% | [4] 5.5% | [5] 15.2% | [6] -16.5%

Cc1cc(S(=O)(=O)O)c(NC(=O)c2oc3cc(O)ccc3c(=O)c2C)cc1Cl
inactive: [1] -9.4% | [2] -22.9% | [3] 3.9% | [5] -8.35% | [6] 3.95%

CCOC(=O)COc1cc(-c2ccccc2)nc2cc(F)ccc12
inactive: [1] 10.5% | [2] 7.95% | [3] 0.25% | [4] -18.4% | [5] -4.1% | [6] -25.9%

CC(=O)C(/C=N/C(N)=O)=C(/C)O
inactive: [1] 5.4% | [2] -7.5% | [3] 3.75% | [5] -2.3% | [6] 2.55%
